# ELG1 genotox: qHTS screen for small molecules that induce genotoxicity in human embryonic kidney (HEK293T) cells expressing luciferase-tagged ELG1. HEK293T ELG1-luciferase reporter, luminescence, 16 h. Potency, µM (doses to about 46 µM), for the others: at the top dose activity change, positive = activation, most hits filed as activators. 330,000 compounds, 1.3% hits. AID 504466, 2011; further: % of control where 0% means no effect; nearly all actives have a fitted effect of over 60% in size
#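 HEK293T cells expressing luciferase-tagged ELG1 were exposed to compound or DMSO vehicle for 16 hr at 37 °C and 5% CO2. Luciferase activity was then measured with ONE-Glo after 30 min at room temperature.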
# SMN2 splice enh: qHTS Assay for Enhancers of SMN2 Splice Variant Expression. HEK293 SMN2-luciferase splicing reporter, luminescence, 30-36 h. 210,000 compounds, 2.8% hits. Potency, µM (highest dose often 46.1 µM), for the others: top-dose activity change, positive = activation, actives largely listed as activators; further: % of control where 0% means no effect; nearly all actives have a fitted effect of over 55% in size
#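 HEK293 cells carry an SMN2 minigene-luciferase reporter in which exon 7 inclusion puts luciferase in frame. Cells were seeded at 2000 cells/well, attached for 10-12 hours, then exposed to compounds for 30-36 hours at 37C before ONE-Glo luminescence.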
# Rab9 prom act: qHTS Assay for Rab9 Promoter Activators | AID 485297, 2010 | Potency, µM (series often up to 9.22 µM), for inactives: at the top dose activation, negative = inhibition, usual class: activators | 320,000 compounds, 2.8% hits | Huh7 Rab9 promoter-luciferase reporter, luminescence, 24 h; further: % of control where 0% means no effect; nearly all actives have a fitted effect of over 60% in size
#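 Stable Rab9-luc Huh7, 1500 cells/well, 2 h settle; cmpd in DMSO, 24 h, 37 °C/5% CO2; luciferase reagent 10 min RT; luminescence.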
# NPC1 promoter act: qHTS Assay for NPC1 Promoter Activators. Huh7 NPC1 promoter luciferase reporter, 24 h. Potency, µM (top dose mostly 9.22 µM), for inactives: top-dose activation, hits mostly activators. 320,000 compounds, 2.4% hits. AID 485313, 2010; further: % of control where 0% means no effect; nearly all actives have a fitted effect of over 60% in size
#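 NPC1 promoter–luciferase Huh7 cells; 24 h compound; luminescence.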
# KinaseGlo FLuc: Counterscreen for Luciferase (Kinase-Glo TM) Inhibition. Kinase-Glo luciferase, ATP luminescence, 8 min. Potency, µM (series often up to 38.3 µM), without a hit: top-dose activity change, negative = inhibition, most hits filed as inhibitors. 200,000 compounds, 0.28% hits. Luciferin 4-monooxygenase (Photuris pensylvanica), Q27757; further: on the % scale 0 is the no-effect control and ±100 the full control effect; nearly all actives have a fitted effect of over 60% in size
#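 Luminescence was the read-out, taken after 8-minute incubation at ambient temperature. Luciferase turned over luciferin with 10 uM ATP in imidazole pH 7.2 buffer containing KCl, MgCl2, Tween 20 and BSA.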
# FLuc modulator: qHTS profiling assay for firefly luciferase inhibitor/activator using purifed enzyme and Km concentrations of substrates (counterscreen for miR-21 project); purified FLuc, Km substrates, luminescence inhibition; Potency, µM (titrated, usually from 57.5 µM), for inactives: top-dose activity change, negative = inhibition, most hits filed as inhibitors; 360,000 compounds, 6.9% hits; Luciferin 4-monooxygenase (Photinus pyralis), P08659;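 further: plate controls were vehicle for no effect and reference inhibitor for full effect; nearly all actives have a fitted effect of over 55% in size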
# Target sequence (P08659 whole entry, looked up): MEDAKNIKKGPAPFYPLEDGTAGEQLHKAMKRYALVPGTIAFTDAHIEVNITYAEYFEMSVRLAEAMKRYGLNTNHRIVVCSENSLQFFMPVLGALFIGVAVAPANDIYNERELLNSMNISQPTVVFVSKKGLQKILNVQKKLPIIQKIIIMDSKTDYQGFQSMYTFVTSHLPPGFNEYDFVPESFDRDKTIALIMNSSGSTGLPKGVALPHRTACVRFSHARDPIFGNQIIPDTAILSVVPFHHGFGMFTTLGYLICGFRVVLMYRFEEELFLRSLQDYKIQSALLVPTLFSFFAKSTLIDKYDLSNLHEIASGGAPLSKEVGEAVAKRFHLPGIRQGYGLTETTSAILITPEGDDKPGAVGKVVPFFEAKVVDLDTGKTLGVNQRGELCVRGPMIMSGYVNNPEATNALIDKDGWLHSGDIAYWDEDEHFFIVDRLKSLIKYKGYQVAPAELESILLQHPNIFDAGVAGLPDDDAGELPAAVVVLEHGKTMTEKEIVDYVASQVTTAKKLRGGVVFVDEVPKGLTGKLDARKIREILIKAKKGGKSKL
#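 Purified P. pyralis luciferase (10nM final) with 10uM D-luciferin and 10uM ATP (Km levels) in 50mM Tris acetate pH 7.5, 10mM Mg acetate, 0.01% Tween-20, 0.05% BSA; qHTS 6-point titration, ~60 µM downward; luminescence read.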
# Starred values were filed as active, the others as inactive; ? = inconclusive; · = no result given. This is a sample that favours compounds with a hit; in the whole collection about 7.5% have one here. The call rests on the fitted dose curve; in most records, active means well fitted curve in the direction sought with a large enough effect; inconclusive means small, poorly fitted or top-dose-only effect, or another doubt; inactive means no such curve, though single readings can be large; an effect the other way counts as inactive or inconclusive. Potency means the concentration at half of the fitted maximal effect.
SMILES,ELG1 genotox,SMN2 splice enh,Rab9 prom act,NPC1 promoter act,KinaseGlo FLuc,FLuc modulator
COc1cccc(CNC(=O)C2CCCN(S(=O)(=O)c3cn(C)cn3)C2)c1 (stereo not given),·,·,·,·,·,-2%
O=C(N/N=C/c1ccc(O)c(O)c1)N/N=C/c1ccc(O)c(O)c1,7%,·,-14%,0%,·,5.4µM*
COc1ccc2c(C)c(CCC(=O)NCc3ccccc3OC)c(=O)oc2c1,·,1%,·,·,·,6%
Cc1scc(C(=O)N/N=C/c2ccc(Cl)s2)c1C,?,18µM*,2.2µM*,3.5µM*,-5%,3µM*
COc1ccc(OC)c(/C=C/c2ccc3cccc(O)c3n2)c1,?,·,6%,11%,·,13µM*
Fc1ccc(COc2cccc3cccnc23)cc1,?,29%,?,?,-3%,17µM*
CCN(CC)C(=O)c1sc(NC(=O)c2ccc3c(c2)OCO3)c(C(N)=O)c1C,5%,·,?,?,·,19µM*
Cc1ccc(CN2CCSc3ccc(C(=O)N4CCN(c5cccc(C)c5C)CC4)cc32)cc1,·,-21%,·,·,·,-2%
COC(=O)C1CCN(C(=O)COc2ccc(S(=O)(=O)N3CCOCC3)cc2Cl)CC1,2%,·,·,·,·,·
COC(=O)CSc1nc2sc3c(c2c(=O)n1-c1ccc(C)cc1)CC(C(C)C)OC3 (stereo not given),·,-11%,·,·,·,-4%
CC(=O)c1cccc(OCc2cc(C(=O)N(C)C(C)c3ccccn3)no2)c1 (stereo not given),-5%,·,7%,2%,·,4%
Cc1cc(C(=O)N/N=C/C=C/c2ccc3c(c2)OCO3)n[nH]1,5%,-13%,6%,1%,-5%,15µM*
CCCCOc1ccc(N=Cc2cccs2)cc1,3%,-4%,1%,1%,-3%,5.4µM*
CC(=O)c1cccc(S(=O)(=O)NCC(C)(C)N2CCOCC2)c1,1%,·,9%,-5%,·,-1%
Nc1cc2nc[nH]c2cc1N,19%,3%,11%,-7%,-10%,15µM*
COc1ccc(NS(=O)(=O)c2ccc(C(=O)N(C)Cc3cccs3)cc2)cc1,-1%,·,-6%,10%,·,1%
COc1ccc(-n2cnc3sc(-c4ccccc4)cc3c2=O)cc1,?,6.3µM*,0.63µM*,0.56µM*,2%,?
CC1CN(C(=O)c2ccc(COc3ccc4ccccc4c3)o2)CC(C)O1 (stereo not given),11%,·,?,22%,-1%,17µM*
CC(C)Cc1ccccc1S(N)(=O)=O,2%,·,0%,1%,·,-1%
Cn1c(-c2ccc(Br)o2)nc2cc(Br)ccc21,?,14µM*,1.1µM*,1.4µM*,-27%,1.9µM*
CC(NC(=O)c1cc(S(=O)(=O)N2CCOCC2)cn1C)c1ccccc1 (stereo not given),0%,·,-1%,-2%,·,0%
O=C(Cn1nc(C(=O)O)c2ccccc2c1=O)Nc1cccc(S(=O)(=O)N2CCCCCC2)c1,1%,·,·,·,·,·
CCOc1ccc(OCc2cccc(C(=O)Nc3ccc(CN4CCCCC4)cc3)c2)cc1,1.3µM*,1.8µM*,0.45µM*,0.35µM*,-2%,6µM*
COc1ccc(C2CC(=O)N(C)c3ccccc3S2)cc1OC (stereo not given),18µM*,21%,4µM*,25%,2%,?
Cc1cc(=O)[nH]c2c(C)cc(S(=O)(=O)N3CCCCC3)cc12,16µM*,·,-10%,-10%,·,0%
SMILES,ELG1 genotox,SMN2 splice enh,Rab9 prom act,NPC1 promoter act,KinaseGlo FLuc,FLuc modulator
O=C(CCSc1ccc(Cl)cc1)NC1CCCC1,-1%,·,2%,-2%,·,-2%
COc1ccc(CCN(C)C(=O)CCc2nnc(-c3ccccc3)o2)cc1OC,?,·,3.2µM*,4.5µM*,-2%,19µM*
CCOc1ccc2nc(NC(=O)Cc3cccs3)sc2c1,?,?,?,?,18%,12µM*
COCc1c(C(=O)OCC(=O)N2c3ccccc3CC2C)oc2ccccc12 (stereo not given),1%,11%,-2%,-30%,0%,-1%
O=C(NNc1nc2ccccc2s1)Nc1ccc(Cl)c(Cl)c1,2%,·,-6%,2%,·,?
Fc1ccccc1OCCSc1nnnn1-c1ccccc1,10µM*,3.2µM*,?,2.5µM*,-5%,3µM*
Cc1ccc(S(=O)(=O)CCC(=O)N(Cc2nnc(-c3ccc(Cl)cc3)o2)C2CC2)cc1,1%,·,0%,9%,·,?
Nc1cc(C(=O)N2CCN(c3ccc([N+](=O)[O-])cc3)CC2)ccc1N1CC2CC(C1)c1cccc(=O)n1C2 (stereo not given),0%,·,2%,2%,·,-2%
O=C(N/N=C/c1ccsc1)c1cc2ccccc2o1,9%,·,25%,1%,·,?
COc1ccc(C(=O)Nc2cccc(/C=C(\CCC(=O)O)c3nc4ccccc4s3)c2)cc1,0%,·,?,3.2µM*,·,9.5µM*
CN1CCN(c2ccccc2NC(=O)c2cc3ccccc3o2)CC1,5%,-11%,2%,20%,0%,?
CCCOc1ccc(CNC(=O)C(C)n2nc(C)n3c(cc4occc43)c2=O)cc1 (stereo not given),·,-6%,·,·,·,-18%
CCOc1ccccc1NCc1cc(=O)oc2cc(C)ccc12,2%,·,-1%,-1%,·,?
O=C1C(C=Nc2ccccc2O)=C(O)c2ccccc21,17%,35µM*,?,?,10µM*,?
COc1ccc(C(=O)COC(=O)c2ccccc2NS(=O)(=O)c2ccc(O)c([N+](=O)[O-])c2)cc1,0%,·,0%,-3%,·,11µM*
O=C(CSc1n[nH]c(-c2ccncc2)n1)NC1CCS(=O)(=O)C1 (stereo not given),-9%,7%,-5%,7%,-4%,-4%
CCCCN(C(C)=O)c1ccc(S(=O)(=O)NC2=NCCCCC2)cc1NC(C)=O,3%,·,·,·,·,·
O=C(CN(C(=O)CCC(=O)Nc1nccs1)c1ccc(F)cc1)NCc1ccccc1,-3%,·,-2%,-1%,·,1%
O=C(OCC1CC(c2ccccc2)=NO1)c1ccc(Cl)cc1 (stereo not given),-1%,-1%,-6%,1%,-1%,-10%
CCC(C)(C)c1ccc(OC(=O)c2cccnc2Cl)cc1,?,·,6%,-1%,·,4.8µM*
CC1(c2ccccc2)NC(=O)N(CC(=O)Nc2nnc(C3CC3)s2)C1=O (stereo not given),4%,·,4%,-2%,·,1%
C#CCn1c(S(=O)(=O)Cc2ccccc2Cl)nc(-c2ccccc2)c1-c1ccccc1,-5%,5.6µM*,-5%,-3%,3%,6%
